# The whole screen tested about 420,000 compounds, of which about 64,000 (15%) were called active. Not shown: some 27% with an inconclusive outcome. Calls come from the whole dose curve; as a rule, active = well fitted inhibition curve with a large enough effect; inconclusive = small, poorly fitted or top-dose-only effect; inactive = flat fitted curve, though single readings scatter. These entries were drawn from the full list.
# Experiment: qHTS for Inhibitors of human tyrosyl-DNA phosphodiesterase 1 (TDP1): qHTS in cells in absence of CPT; note: nearly all actives have a fitted effect of over 55% in size
# Settings: DT40 Tdp1-/- hTDP1 cells, no CPT, ATP luminescence, 48 h; activity change, negative = growth inhibition: at 46.2 µM (top of the series)
# Outline: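 Readout: luminescence from CellTiter-Glo after 30 min in the dark at RT. Cells: DT40 Tdp1-/- with stable hTDP1, 400/well. Exposure: compounds alone, ≥48 hr, 37 °C.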
# % is set by controls: 0 for no effect and ±100 for the full control effect; potency is the fitted concentration of half-maximal effect.
Structure (SMILES),"activity change, negative = growth inhibition",Potency
O=S(=O)(c1ccc(F)cc1)N1CCN(C(=S)NCc2ccco2)CC1,-26.6% (inactive),
O=C(Cc1csc(Nc2nc(=S)[nH]c3ccccc23)n1)NCCCN1CCN(c2cccc(Cl)c2)CC1,,9.2 µM (active)
O=P(c1ccc2c(c1)OCCO2)(N1CCOCC1)N1CCOCC1,-2.59% (inactive),
COc1ccccc1NC(=O)CN1CCN(S(=O)(=O)c2ccc(Br)cc2)CC1,-0.0441% (inactive),
CCOC(=O)c1sc(-c2cccc([N+](=O)[O-])c2)cc1N,-5.43% (inactive),
COc1ccc(-c2onc3ccc(C(C)=O)cc23)cc1,-13.7% (inactive),
Cc1noc(C)c1COC(=O)Cn1c(C)nc2ccccc21,-5.16% (inactive),
CS(=O)(=O)N(CC(=O)NC1CCCC1)Cc1ccc(F)cc1,-6.2% (inactive),
O=[N+]([O-])c1cccc(C=NN=Cc2ccccc2O)c1,-0.122% (inactive),
Cc1ccccc1C(=O)Nc1ccccc1Sc1ccccc1,-4.96% (inactive),
COc1cc(C)c(C)cc1S(=O)(=O)N1CCCc2ccccc21,,16.4 µM (active)
O=[N+]([O-])c1ccccc1SNc1ccccn1,,16.4 µM (active)
Cc1ccccc1N1C(=O)C2ON(c3ccccc3)C(c3ccncc3)C2C1=O (centres undefined),-8.98% (inactive),
Cc1ccc(CNC(=O)CCNS(=O)(=O)c2ccc(Br)s2)cc1,-15.4% (inactive),
CCCc1cc(=O)n2[nH]c(NCc3ccc(CC)cc3)nc2n1,-4.36% (inactive),
CCOc1ccccc1N(CC(=O)Nc1ccccc1C(=O)OC)S(C)(=O)=O,0.517% (inactive),
Cn1nnnc1SCCNCc1ccc(Cl)c(Cl)c1,-6.41% (inactive),
COc1ccc(CCNC(=O)CC2SC(=Nc3cc(C)cc(C)c3)NC2=O)cc1OC (centres undefined),-23.3% (inactive),
O=c1cnnc(Nc2ccccc2)[nH]1,0.313% (inactive),
CCC(CC)C(=O)Nc1c2c(nn1-c1ccc(C)cc1)CS(=O)(=O)C2,-10.3% (inactive),
O=C(/C=C/c1ccc(Cl)cc1Cl)NCc1ccco1,-27.7% (inactive),
Cc1c(Nc2nc3ccccc3nc2NS(=O)(=O)c2cccs2)c(=O)n(-c2ccccc2)n1C,-8.76% (inactive),

Structure (SMILES),"activity change, negative = growth inhibition",Potency
Cn1cnnc1SCC(=O)Nc1ccc(N2CCOCC2)cc1,7.4% (inactive),
CC(=O)c1cccc(NC(=O)C2CCCN2S(=O)(=O)c2cccc3nsnc23)c1 (centres undefined),-1.49% (inactive),
OC(CBr)CN1CCCCC1 (centres undefined),-22.3% (inactive),
CN(CC(=O)Nc1c(Cl)cccc1Cl)C(=O)c1ccncc1,-2.4% (inactive),
Cc1cc(C(=O)COC(=O)CCCN2C(=O)c3ccccc3C2=O)c(C)n1C,-6.94% (inactive),
COc1ccccc1NS(=O)(=O)c1ccc(C)c(C(=O)NNC(=O)c2csc(N3CCOCC3)n2)c1,0.22% (inactive),
O=S(=O)(NC1CC2CCC1C2)c1ccc(Cl)cc1 (centres undefined),-3.07% (inactive),
CC(=O)c1ccccc1NC(=O)CC1(CC(=O)O)CCCCC1,1.97% (inactive),
C=CCn1nc(-c2ccccc2)c2c(C)onc2c1=O,4.95% (inactive),
COc1ccc(CCNC(=O)C(=O)NCC2OCCN2S(=O)(=O)c2ccc(OC)c(C)c2)cc1 (centres undefined),,18.4 µM (active)
COc1ccc(C(=O)Nc2ccccc2C(=O)N/N=C/c2ccc(O)c(OC)c2)cc1,,20.6 µM (active)
C=CCn1c(Cn2nnc3ccccc32)nnc1SCC(=O)N/N=C/c1cc(Br)cc(OC)c1O,-12.7% (inactive),
CSc1ccc(CNC(=O)c2ccc(NC(=O)C3=CSCCO3)cc2)cc1,3.26% (inactive),
Cn1c(=O)c2c(SCC(=O)NCC3CCCO3)nc(CC(C)(C)C)nc2n(C)c1=O (centres undefined),,inactive
CCOC(=O)C1=CC[C@@H](c2ccccc2)N(S(=O)(=O)c2ccc(C)cc2)[C@H]1c1ccc(CC)cc1,,16.4 µM (active)
Cc1ccc(NC(=O)CCCNC(=O)c2ccc(Cl)cc2)cc1S(=O)(=O)N1CCOCC1,-18.1% (inactive),
O=C(NCc1ccccn1)c1c(O)c2c([nH]c1=O)CCCC2,-7.3% (inactive),
CCOC(=O)CSc1nnc(NC(=O)c2cccc(S(=O)(=O)N3CCCCC3)c2)s1,-1.98% (inactive),
CC(C(=O)Nc1ccccc1-c1ccccc1)N1CCOCC1 (centres undefined),-21.9% (inactive),
Fc1cccc(-n2ncc3c2ncn2nc(-c4ccccc4Cl)nc32)c1,-15.3% (inactive),
O=C1CCC(C(=O)N2CCC(O)(c3ccccc3)CC2)CN1CCc1ccccc1 (centres undefined),-9.99% (inactive),
CCOc1ccc(C(=O)Nc2nccs2)cc1[N+](=O)[O-],0.0318% (inactive),

Structure (SMILES),"activity change, negative = growth inhibition",Potency
CCOC(=O)c1ccc2[nH]c3c(c2c1)CCCC3NC=O (centres undefined),-16.5% (inactive),
COc1ccc(C(=O)NCc2ccc(C)cc2)cc1S(=O)(=O)N1CCCC1,0.964% (inactive),
COc1ccc(OC)c(C(O)c2nc3ccccc3n2C)c1 (centres undefined),13.2% (inactive),
CCOc1cc(C)c(Cl)cc1S(=O)(=O)n1nnc2ccccc21,0.99% (inactive),
COC(=O)C[C@@H]1C=C[C@@H](NC(=O)c2cccnc2)[C@@H](CO)O1,-1.14% (inactive),
CCn1ncc(C2=NOC(C(=O)N3CCN(c4ccccc4)CC3)C2)c1C (centres undefined),-21.9% (inactive),
O=C(CN1C(=O)c2ccccc2S1(=O)=O)NC1CCCCC1,0.24% (inactive),
CCSC(C)CC1C/C(=N/O)c2c(C)noc2C1 (centres undefined),-5.32% (inactive),
CC(C)(C)OC(=O)NNc1c2ccccc2nc2ccccc12,,13 µM (active)
COc1cc(C2OC(c3cc(OC)c(OC)c(OC)c3)C(C)C2C)cc(OC)c1OC (centres undefined),,18.4 µM (active)
CCOC(=O)C1CCN(C(=O)C2CCCN(S(=O)(=O)c3ccc(OC)c(Cl)c3)C2)CC1 (centres undefined),,11.6 µM (active)
C/C(=N\c1nc2ccccc2n1C)c1cc(Cl)ccc1O,-18.9% (inactive),
CC(C)C(c1nnnn1C1CCCCC1)N1CCN(C(=O)c2ccco2)CC1 (centres undefined),0.558% (inactive),
O=C(NCCN1CCCC(O)C1)c1cc(COc2c(F)cccc2F)on1 (centres undefined),26.9% (inactive),
CCN1C(=O)[C@@H]2[C@@H](c3ccc(-c4ccccc4)cc3)N3CCCC[C@@]3(C(=O)OC)[C@@H]2C1=O,,16.4 µM (active)
O=C(Nc1cccnc1Oc1ncnc2cc(Cl)ccc12)c1ccc(F)cc1,1.07% (inactive),
COc1ccc(-c2c(-c3cc(OC)cc(OC)c3)n(C)c3ccc(-c4ccn[nH]4)cc23)cc1,,25.9 µM (active)
O=C(CCCCCN1C(=O)c2cccc3cccc(c23)C1=O)NCc1ccco1,-20.4% (inactive),
NC(=O)CSc1nnc(-c2cccc(S(=O)(=O)N3CCOCC3)c2)o1,-10.2% (inactive),
CCCCC(NS(=O)(=O)c1ccc(C)cc1)C(=O)Oc1ccc2c3c(c(=O)oc2c1)CCC3 (centres undefined),-29% (inactive),
O=C(COC(=O)c1ccccn1)Nc1cccc2ccccc12,0.707% (inactive),
Cn1c(SCC(=O)C(C)(C)C)nnc1-c1ccccn1,27.4% (inactive),

Structure (SMILES),"activity change, negative = growth inhibition",Potency
Cc1ccc(OCC(=O)OCc2cc(=O)n3nc(C4CC4)sc3n2)cc1,-8.76% (inactive),
O=C(NCCS(=O)(=O)N1CCN(c2ccccc2)CC1)c1ccco1,-3.54% (inactive),
COc1cccc(C(=O)N/N=C(\C)c2cccc(NC(=O)c3ccc(F)cc3)c2)c1OC,,23.1 µM (active)
COc1ccc(C(=O)COC(=O)c2nn(C)c(=O)c3ccccc23)c(OC)c1,5.24% (inactive),
O=C(COc1cccc(Cl)c1)NCc1ccccc1,-10.2% (inactive),
Cc1cccc(CC(=O)N2CCN=C2SCc2ccc([N+](=O)[O-])cc2)c1,,16.4 µM (active)
Cc1cc(C)c[n+](-c2nc3ccccc3nc2[N-]S(=O)(=O)c2cccs2)c1,1.57% (inactive),
Cc1cc(C)c(C=NNc2nc3c([nH]2)c(=O)n(C)c(=O)n3C)c(C)c1,1.78% (inactive),
Cc1ccccc1SCC(=O)OCC(=O)N1CC(=O)Nc2ccccc21,7.53% (inactive),
COc1ccc2c(CC(=O)OCC(=O)Nc3ccccc3[N+](=O)[O-])coc2c1,-18% (inactive),
Cc1sc(NC(=O)C2=COCCO2)c(C#N)c1C,-25.1% (inactive),
COc1ccc(C(C(=O)NCc2ccccc2)n2c(=O)c(-c3ccccc3)nc3ccccc32)cc1 (centres undefined),,16.4 µM (active)
CC(C)Oc1ccc(/C=N/NC(=O)c2nnn(-c3nonc3N)c2CN(C)C2CCCCC2)cc1,-11.7% (inactive),
CSc1nc2ccc(NC(=O)c3c(F)cccc3F)cc2s1,-1.17% (inactive),
CCCOc1ccc(-c2cccc(NS(=O)(=O)c3ccccc3)c2)nn1,,23.1 µM (active)
Cc1cc(C(=O)NC2CC(C)(C)Cc3c2cnn3-c2ccccc2)n[nH]1 (centres undefined),-8% (inactive),
CC(=O)Nc1ccc(NC(=S)NC(=O)c2ccc([N+](=O)[O-])c(C)c2)cc1,-9.77% (inactive),
Cn1c(N)c(C(=O)COC(=O)/C=C/c2cccc(C(F)(F)F)c2)c(=O)n(C)c1=O,-25.4% (inactive),
Cc1ccc(C(=O)O/N=C(\N)c2ccccn2)cc1Cl,-22.4% (inactive),
COc1ccc(/C=N/NC(=O)c2ccc3c(c2)OCCO3)c(OC)c1,-0.934% (inactive),
Cc1ccc(S(=O)(=O)N2CCN(CC(=O)N/N=C/c3ccc(Br)s3)CC2)cc1,,14.6 µM (active)
Cc1ccc2cc(CN(c3ccc(C)c(C)c3)S(C)(=O)=O)c(=O)[nH]c2c1,-26.3% (inactive),

Structure (SMILES),"activity change, negative = growth inhibition",Potency
O=C(c1c(F)cccc1Cl)N1CCN(c2ccccn2)CC1,-13.2% (inactive),
Cc1ccc(C)c2sc(NC(=O)c3ccc(S(=O)(=O)N4CCCC4)cc3)nc12,,29.1 µM (active)
CS(=O)(=O)N(CC(=O)NCc1ccco1)c1ccc2c(c1)OCO2,-0.836% (inactive),
CCCCn1c(N)c(N(CC(C)C)C(=O)C2CSC3(C)CCC(=O)N23)c(=O)[nH]c1=O (centres undefined),-12.7% (inactive),
CC(C)(C)NC(=O)C(CCc1ccccc1)n1c(=O)c(-c2ccccc2)nc2ccccc21 (centres undefined),,2.91 µM (active)
COc1ccc(NC(=O)c2sc3nc(-c4cc5cccc(OC)c5oc4=O)[nH]c(=O)c3c2C)cc1,-20.7% (inactive),
CC1(C(=O)O)CCC(C(=O)Nc2ccc(Cl)c(Cl)c2)C1(C)C (centres undefined),9.89% (inactive),
CCOc1ccc(Br)cc1S(=O)(=O)Nc1cccc(S(=O)(=O)N(CC)CC)c1,2.37% (inactive),
Cc1cc(=O)oc(C)c1C(=O)Nc1cnc2ccccc2c1,-21.1% (inactive),
COc1ccccc1CNC(=O)c1ccc(NC(=O)N2CC(C)Sc3ccccc32)cc1 (centres undefined),,23.1 µM (active)
COCCN(C(=O)CCC(=O)Nc1nccs1)C(C(=O)NCCC(C)C)c1ccc(F)cc1 (centres undefined),-22.3% (inactive),
Cc1csc(SCC(=O)Nc2ccc(C)c(S(=O)(=O)N(C)C)c2)n1,,18.4 µM (active)
CCOC(=O)c1c(SCC(=O)Nc2cccc(C)c2C)nc(=O)[nH]c1C,-20.6% (inactive),
COc1cccc(CNC(=O)CCC2CCCN(C(=O)c3cc(C)[nH]n3)C2)c1 (centres undefined),-16.4% (inactive),
O=S(=O)(c1ccc(F)cc1)N1CCN(C(=S)NC2CCCC2)CC1,-6.98% (inactive),
COc1ccc(-c2nn(-c3ccccc3)cc2/C=C\C(=O)N2CCOCC2)cc1[N+](=O)[O-],2.01% (inactive),
Cc1cc(C)c(C)c(S(=O)(=O)Nc2ccc(O)cc2)c1C,,11.6 µM (active)
O=C(c1[nH]ncc1-c1ccc(Cl)cc1)C1CO1 (centres undefined),,4.61 µM (active)
Cc1cc(C)nc(N(C#N)CC(=O)Nc2ccccc2)n1,-24.2% (inactive),
CC1COC2C(O1)N(S(C)(=O)=O)CCN2S(C)(=O)=O (centres undefined),-9.7% (inactive),
CC(=O)NC(=S)NNC(=O)c1ccc(Br)cc1,,5.8 µM (active)
